JMJD2A Tudor – qHTS Assay for Inhibitors of JMJD2A-Tudor Domain; Lysine-specific demethylase 4A (Homo sapiens), O75164; AlphaScreen JMJD2A-Tudor / H3K4me3 peptide binding; Potency, µM (series often up to 114 µM), for inactives: top-dose activity change, negative = inhibition, usual class: inhibitors; hit rate 4.4% among 390,000; further: on the % scale 0 is the no-effect control and ±100 the full control effect; nearly all actives have a fitted effect of over 50% in size
Target sequence (O75164 whole entry, looked up, the tested form may be a part): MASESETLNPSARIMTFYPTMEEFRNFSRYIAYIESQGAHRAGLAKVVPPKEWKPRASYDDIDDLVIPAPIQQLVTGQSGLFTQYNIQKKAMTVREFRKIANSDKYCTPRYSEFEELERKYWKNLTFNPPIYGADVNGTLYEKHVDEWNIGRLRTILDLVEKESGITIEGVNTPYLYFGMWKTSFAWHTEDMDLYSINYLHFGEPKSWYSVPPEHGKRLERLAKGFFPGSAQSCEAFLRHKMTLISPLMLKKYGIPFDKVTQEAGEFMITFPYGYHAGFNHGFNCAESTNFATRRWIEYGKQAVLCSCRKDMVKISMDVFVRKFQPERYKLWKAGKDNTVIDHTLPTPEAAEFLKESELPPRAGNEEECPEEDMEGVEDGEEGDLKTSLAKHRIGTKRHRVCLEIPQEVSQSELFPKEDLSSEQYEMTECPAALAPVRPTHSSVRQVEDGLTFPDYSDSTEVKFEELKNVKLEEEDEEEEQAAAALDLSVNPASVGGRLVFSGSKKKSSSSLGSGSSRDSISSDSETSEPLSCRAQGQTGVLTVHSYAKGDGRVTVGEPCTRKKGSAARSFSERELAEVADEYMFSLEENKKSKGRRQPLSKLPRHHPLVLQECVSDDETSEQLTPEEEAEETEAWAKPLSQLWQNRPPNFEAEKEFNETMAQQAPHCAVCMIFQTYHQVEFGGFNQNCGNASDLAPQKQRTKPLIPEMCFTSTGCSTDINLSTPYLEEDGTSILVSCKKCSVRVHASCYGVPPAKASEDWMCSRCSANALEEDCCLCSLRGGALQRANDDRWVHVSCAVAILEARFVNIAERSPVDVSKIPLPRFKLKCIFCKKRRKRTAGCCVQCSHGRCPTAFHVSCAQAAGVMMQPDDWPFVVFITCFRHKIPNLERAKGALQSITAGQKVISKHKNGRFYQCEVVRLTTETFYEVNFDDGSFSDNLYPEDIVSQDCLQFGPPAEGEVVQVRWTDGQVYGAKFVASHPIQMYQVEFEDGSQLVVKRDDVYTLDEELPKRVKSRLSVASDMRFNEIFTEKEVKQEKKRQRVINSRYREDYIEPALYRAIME
HP1b binding inh – HTS for Inhibitors of HP1-beta Chromodomain Interactions with Methylated Histone Tails; Chromobox protein homolog 1 (Homo sapiens), P83916; AlphaScreen HP1-beta / biotin-H3K9me3 peptide binding; Potency, µM (highest dose often 114 µM), inactives show at the top dose activity change, negative = inhibition, actives largely listed as inhibitors; hit rate 0.56% among 390,000; further: nearly all actives have a fitted effect of over 70% in size
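AlphaScreen: HP1-beta (50 nM) preformed 30 min with biotin-H3(1-18)K9me3 peptide (50 nM) in PBS pH 7.4, 0.01% Tween-20. Compound added for 30 min at RT, then streptavidin donor/nickel chelate acceptor beads (10 ug/mL) for 30 min.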
Sfp inh – qHTS Assay for Inhibitors of Bacillus subtilis Sfp phosphopantetheinyl transferase (PPTase); Potency, µM, for inactives: largest response in the series, negative = inhibition, usual class: inhibitors; Biochemical Sfp PPTase activity, qHTS; AID 1490, 2009; hit rate 3.5% among 310,000; 4'-phosphopantetheinyl transferase ffp (Bacillus subtilis), Q9F4F7;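 further: the enzyme is Sfp with the accession as filed and its product quenches rhodamine fluorescence; 0% = enzyme reaction without inhibitor and -100% = no enzyme wells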
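Fluorescence-quenching assay with 15 nM Sfp, 5 uM rhodamine-CoA and 12.5 uM BHQ-2-labelled ybbR peptide in pH 7.6 Hepes/MgCl2 buffer. Enzyme was pre-incubated with compound for 15 min at room temperature. Rate was taken from the 30-min fluorescence change (525/598 nm).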
BAZ2B inh – qHTS Assay for Inhibitors of BAZ2B; hit rate 4.4% among 360,000; AlphaScreen BAZ2B-H3K14Ac peptide displacement; Potency, µM (top dose mostly 114 µM), without a hit: at the top dose activity change, negative = inhibition, actives largely listed as inhibitors; further: on the % scale 0 is the no-effect control and ±100 the full control effect; nearly all actives have a fitted effect of over 60% in size
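Multi-concentration screen (max 110 uM) measuring displacement of acetylated histone H3 peptide from BAZ2B by AlphaScreen, using 50 nM protein, 50 nM peptide and 10 ug/mL streptavidin donor plus Ni-chelate acceptor beads.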
G9a block – qHTS Assay for Inhibitors of Histone Lysine Methyltransferase G9a. Histone-lysine N-methyltransferase EHMT2 (Homo sapiens), Q96KQ7. G9a H3K9 monomethylation, AlphaScreen, 2 h. Potency, µM (titrated, usually from 102 µM), without a hit: at the top dose activity, negative = inhibition, actives largely listed as inhibitors. hit rate 8.8% among 350,000; further: on the % scale 0 is the no-effect control and ±100 the full control effect; nearly all actives have a fitted effect of over 75% in size
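G9a (20 nM) was preincubated 15 min with compound, then reacted 2 h at room temperature with 500 nM biotin-H3K9 peptide and 20 µM SAM. Monomethyl-H3K9 detected by AlphaScreen using anti-H3K9me1 antibody.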
Active calls of the source: *; ? = inconclusive; . = not tested or not shown; ! = a repeat was not active; [ ] = another dose, or the depositor's remark. A selection: hits, their analogues and other compounds. The true share with any hit is near 12%. The call rests on the fitted dose curve; in most records, active means well fitted curve in the direction sought with a large enough effect; inconclusive means small, poorly fitted or top-dose-only effect, or another doubt; inactive means no such curve, though single readings can be large; an effect the other way counts as inactive or inconclusive. Potency means the concentration at half of the fitted maximal effect.

SMILES	JMJD2A Tudor	HP1b binding inh	Sfp inh	BAZ2B inh	G9a block
Cc1ccc(NC(=S)NCC2CCN(C(C)c3ccccc3)C2)cc1 (stereo not drawn)	-10%	12%	-24%	0%	50µM*
O=C(N/N=C\c1ccc(Oc2ccccc2)cc1)c1csnn1	-17%	42%	-83%	0%	0.89µM*
CC1(C)CC(=O)C2=C(C1)Nc1ccccc1N=C2	.	.	40µM*	-30%	8.9µM*
O=C(CC1C(=O)Nc2ccccc2N1CC(=O)N1CCCC1)Nc1ccc(Br)cc1 (stereo not drawn)	-18%	28%	.	2%	0.28µM*
O=C(CSc1nc2ccccc2s1)Nc1ccc(N2CCOCC2)c(Cl)c1	-22%	23%	-11%	4%	7.1µM*
NNC(=O)c1ncoc1-c1ccc(Cl)cc1	1%	48%	24%	-14%	32%[59 µM]
COc1ccc(NC(=O)CN(C)C(=O)c2cccc(S(=O)(=O)N3CCN(Cc4ccccc4)CC3)c2)cc1	-22%	11%	50µM*	?	18µM*
Cc1cc(-c2ccccc2)[nH]c(=O)c1C#N	-2%[57.1 µM]	51%	19%	-2%	-2%
CCN=c1scc(-c2ccc(F)cc2)n1/N=C/c1ccccn1	?	?	?	.	16µM*
NC(=S)NNc1cccc(Cl)c1	?	29%	40µM*	-2%	8.9µM*
Cc1ccc(CNC(=O)c2ccc3c(=O)n(CC4CCCO4)c(=S)[nH]c3c2)cc1 (stereo not drawn)	-10%	25%	0%	3%	2%[59 µM]
CCCCn1c(N)c(N(CC(C)C)C(=O)Cn2c(=O)cnc3ccccc32)c(=O)[nH]c1=O	8%	47%	.	-1%	45µM*
CC(C)c1ccc(CN2CCSCC2)cc1	2.8µM*	?	-16%	?	.
CN(CCCNC(=O)c1cn(C)c2ccc(S(=O)(=O)N(C)C)cc2c1=O)c1ccccc1	?	-1%	5%	?	50µM*
Cc1ccc(CCNC(=O)c2cc3c(=O)n(C)c4ccccc4c3n2C)cc1	-18%	7%	.	-15%	0%[59 µM]
COCCCNC(=O)C1CCN(Cc2cc3ccccc3n2Cc2cccc(Cl)c2)CC1	?	-3%	.	-26%	?
CCc1cccc(C)c1NC(=S)NCC1CCN(c2ccc(OC)cc2)C1 (stereo not drawn)	45µM*	22µM*	-8%	28µM*	10µM*
O=C(CC1C(=O)OCCN1Cc1ccccc1)Nc1cccc(Cl)c1 (stereo not drawn)	1%	51%	.	-4%	?
CCc1c(C)sc(NC(=O)c2cc(-c3cc(OC)ccc3OC)on2)c1C#N	-17%	24%	23%	-23%	-29%
CCCC(=O)NNC(=O)CC(=O)Nc1ccccc1C(=O)O	-13%	4%[57 µM]	22%	-21%	50µM*
CCOc1cc(N2CCOCC2)c(OCC)cc1NC(=O)Cc1ccccc1OC	?	?	-13%	45µM*	?
CCOc1ccc(C(=O)Nc2nc(C)c(C(=O)OC)s2)cc1	-29%	9%	0%	-18%	-41%
Nc1nc(CSc2nc3ccccc3s2)nc(N2CCOCC2)n1	-8%	16%	26%	-22%	12%
COC(=O)c1c(NC(=O)COC(=O)CNC(=O)c2ccco2)sc(C)c1C	-5%	21%	16%	-27%	-1%[59 µM]
CCOc1ccc(C2=NC(c3cccs3)=Nc3ccc(CC)cc3N2)cc1OCC	25µM*	?	.	10µM*	10µM*
CC(CNC(=O)CN1C(=O)CCSc2ccccc21)c1ccccc1 (stereo not drawn)	-9%	62%	0%	-18%	30%
S=C(NCc1ccco1)Nc1ccc(Br)cn1	-14%	16%	-11%	10%	63%
CC1CCCN(CCCOc2ccc([N+](=O)[O-])cc2)C1 (stereo not drawn)	22µM*	-25%	-11%	?	8.9µM*
